CHX counter = counter-screen for Shiga toxin inhibitors: cycloheximide protein synthesis inhibition | max response, % | AID 2314 | 300,000 compounds, 12% hits | cell reporter, cycloheximide protein synthesis inhibition counterscreen; in the data active means max response mostly above about 13%, no sharp cut-off; inactive means mostly below about 14%; further: read at 38.3 µM for the half of the compounds with a filed dose; 0% is about no effect
FMDV inh = foot and mouth disease virus antiviral activity; AID 1159524; FMDV antiviral cell-based qHTS; 410,000 compounds, 1.2% hits; Potency, µM (series often up to 57.9 µM), inactives show top-dose activity change, negative = inhibition, hits mostly inhibitors; calls by dose curve; tested in HEK293T cells; further: read-out not given here; potency means the concentration at half of the fitted maximal effect; on the % scale 0 is the no-effect control and ±100 the full control effect; nearly all actives have a fitted effect of over 45% in size
Shiga inhibitor = inhibitors of Shiga toxin in Vero cells; Vero cells, Shiga toxin protein synthesis inhibition reporter; inhibition, % at 38.7 µM; 290,000 compounds, 9.2% hits; in the data active means inhibition mostly above about 28%, no sharp cut-off; inactive means mostly below about 43%; further: 0% is about no effect
Sm TGR block = S. mansoni TGR enzyme inhibition | Potency, µM (highest dose often 114 µM), for inactives: top-dose activity change, negative = inhibition, hits mostly inhibitors | 360,000 compounds, 3% hits | Q962Y6 | purified TGR, DTNB reduction, TNB absorbance 405 nm; active means well fitted inhibition curve with a large enough effect; inconclusive means small, poorly fitted or top-dose-only effect; inactive means no such curve, though single readings can be large or run the other way; further: potency means the concentration at half of the fitted maximal effect; on the % scale 0 is the no-effect control and ±100 the full control effect; nearly all actives have a fitted effect of over 60% in size
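TGR 20 nM + NADPH 100 uM (dispensed conc.), cpd preinc 15 min RT; start with NADPH (500 uM addition) then DTNB (15 mM addition). Kinetic TNB absorbance, 405 nm filter. Four-parameter Hill fit across titration.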
Numbers without * were called inactive; ? = inconclusive; . = no result given; [ ] = another dose, or the depositor's remark. A selection: hits, their analogues and other compounds. The true share with any hit is near 12%.

SMILES | CHX counter | FMDV inh | Shiga inhibitor | Sm TGR block
COc1cc2nc(SCC(=O)Nc3cccc(C)c3)n3nc(-c4ccccc4)nc3c2cc1OC | . | -5.4% | . | -7.5%
CCOc1ccc(-c2csc(NC(=O)C3CCCO3)n2)cc1 (configuration not stated) | 41.7* | -2.4% | 11.0* | -4.0%
Cc1cc(NC(=O)c2cccs2)ncc1NC(=O)c1cccc(F)c1 | 42.4* | 69.0% | 65.6* | .
O=C(Nc1cccc(C(F)(F)F)c1)c1cc(-c2ccc(Cl)s2)nc2ccccc12 | . | ? | . | 3.9%
COc1ccc(NCc2ccsc2)cc1 | 40.6* | 29.9% | 43.9* | -1.0%
O=C(NC1CCCCCC1)C1c2ccccc2C(=O)N1Cc1ccco1 (configuration not stated) | -1.5 | 7.1% | -4.7 | 50.1µM*
O=C(Nc1cnc2ccccc2c1)c1cccc(-n2cnnn2)c1 | 87.7* | 35.2% | 163.8* | 0.2%
CCOc1ccccc1C(=O)Nc1ccc(C(=O)c2ccccc2)cc1 | 4.9 | 15.1% | 49.4 | 4.47µM*
CCc1ccccc1NC(=O)c1sc2nc3n(c(=O)c2c1C)CCC3 | . | 4.3% | . | 7.7%
CCN(C(=O)c1nn(-c2ccc(OC)c(Cl)c2)c(=O)c2c1c1ccccc1n2C)c1cc(OC)ccc1OC | . | ? | . | 3.1%
COCCCn1c2nc3ccccc3nc2c2c(=O)n(Cc3ccc(Cl)cc3)cnc21 | -2.8 | ? | -14.3 | 0.8%
COc1ccccc1N1CCN(C(c2ccc(N(C)C)cc2)c2nnnn2CCc2ccccc2)CC1 (configuration not stated) | -1.0 | -13.6% | 14.1 | 39.8µM*
Oc1ccccc1/C=N/NC(=S)NC1CC2CC1C1C=CCC21 (configuration not stated) | 53.2* | -13.2% | 48.8* | 6.4%
CC(C)=CCC1=C(O)[C@](O)(CC=C(C)C)C(=O)C(C(=O)CC(C)C)=C1O | . | -8.9% | . | .
COc1ccccc1CCc1nnc(CCC(=O)N(C)Cc2cccc3cnccc23)o1 | 45.1* | -2.5% | 85.6* | -2.8%
O=C(O)c1cc(N/N=C/c2ccc(OCc3ccccc3)cc2)ccc1Cl | 72.4* | 73.7% | 149.0* | -1.1%
CCN1CCN(C(=O)/C=C/c2ccc(C)o2)CC1 | 7.3 | -20.1% | -7.6 | ?
N#Cc1cncc(-c2ccc3c(c2)OCCOCCOCCOCCOCCO3)n1 | 1.7 | -6.1% | -1.3 | -2.1%
CC(C)[C@H](NC(=O)[C@@H]1CSSC[C@H](NC(=O)[C@H](CC(=O)O)NC(=O)[C@H](C)NC(=O)[C@@H](NC(=O)CNC(=O)[C@H](C)N)[C@@H](C)O)C(=O)N[C@@H](Cc2ccccc2)C(=O)N[C@@H](Cc2c[nH]c3ccccc23)C(=O)N[C@@H](CCCCN)C(=O)N[C@@H](Cc2ccc(O)cc2)C(=O)N1)C(=O)O | -2.4 | . | -5.5 | .
Cc1ccc(/C=C/c2onc(C)c2S(=O)(=O)N2CCC(C(=O)N3CC(C)Oc4ccccc43)CC2)cc1 (configuration not stated) | . | -29.8% | . | 9.1%
Cc1csc(N(C(=O)c2cccc(S(=O)(=O)N3CCCC3)c2)c2ccccc2)n1 | 13.0 | ? | 43.2 | -2.4%
C=CCSc1nc2c(c(-c3ccsc3)c1C#N)CN(C)CC2 | -3.2 | -23.0% | -6.9 | 10µM*
CC(C)CCNC(=O)c1ccc(C2SCC(=O)N2Cc2ccco2)cc1 (configuration not stated) | 0.9 | -16.9% | -4.2 | 25.1µM*
CCC/C(=N\NC(=O)c1ccco1)c1ccc(Cl)s1 | 21.7* | -21.1% | 19.4 | 2.6%
CCC1=C(c2ccc(C)cc2)S(=O)(=O)N=C1N1CCC(C(=O)Nc2ccccc2C(=O)OC)CC1 | . | ? | . | 0.0%
SMILES | CHX counter | FMDV inh | Shiga inhibitor | Sm TGR block
CCN1CCN(Cc2cc(OC)c(OC)cc2[N+](=O)[O-])CC1 | -2.5 | -11.3% | 8.2 | 31.6µM*
Cn1c(NC(=O)C[n+]2cc(-c3ccc(F)cc3)n3c2CCC3)cc(=O)n(C)c1=O | -2.8 | -14.8% | 19.2 | -1.4%
COc1ccc(S(=O)(=O)NCCc2cn3cccc(C)c3n2)cc1OC | -3.0 | -23.4% | 1.5 | 5.1%
Cc1csc(-c2cccnc2)n1 | -2.4 | 3.6% | 11.8 | 16.7%
Nc1ccc2nc(N3CCOCC3)sc2c1 | 41.4* | 44.4% | 139.8* | 4.3%
CCOC(=O)c1oc2cccc(O)c2c1C | 31.7* | 61.8% | 62.9* | 0.0%
COc1ccc(S(=O)(=O)N2Cc3ccccc3-n3nncc3C2)cc1 | . | 0.0% | . | .
O=C(Cc1cccs1)NC1CC(=O)N(c2ccccc2)C1 (configuration not stated) | . | -22.3% | . | -18.7%
CC(=O)c1ccc(NC(=O)COc2ccccc2C(=O)Nc2ccc(C)cn2)cc1 | 6.8 | 12.9% | 7.5 | -4.1%
O=C(c1ccccc1)n1c(=S)nc2ccccn21 | 52.3* | -65.4% | 96.9* | 2.7%
CCCCN1C(=S)NC[C@@H]1Cc1cccc2ccccc12 | 18.0* | 24.2% | 59.5* | -0.7%
COC(=O)C1C(=O)c2c([nH]c(C(=O)OCC3CCCO3)c2C)CC1C (configuration not stated) | 22.9* | 0.0% | 57.6* | -2.0%
Cn1ccnc1SCc1cn2ccccc2n1 | 29.9* | 22.2% | 82.3* | 4.5%
CCOc1ccc(NC(=O)Cc2ccccc2)cc1 | 93.0* | 6.5% | 103.8* | -2.4%
COc1ccc2nc(-c3ccc(N)cc3)[nH]c2c1 | 12.8 | ? | 9.9 | -2.7%
O=S(=O)(c1ccc(Cl)cc1)N1CCN(S(=O)(=O)c2ccc3c(c2)OCCO3)CC1 | -7.8 | . | -7.3 | .
COc1nc(-c2ccccc2)ccc1-c1noc(-c2ccco2)n1 | 33.6* | 89.9% | 70.5* | -1.7%
Cc1ccc(Cl)cc1N1CCN(C(=O)COc2cc(=O)n(C)c3ccccc23)CC1 | . | ? | . | 6.5%
Cc1ccc(OCC(=O)Nc2ccc3c(c2)OCCO3)cc1C | 31.5* | -21.0% | 178.5* | -6.5%
O=C(Cc1ccccc1)NC1CC(=O)N(c2ccccc2)C1 (configuration not stated) | . | -14.5% | . | -2.3%
COc1ccc(OC)c(C2CC(=O)N3CN(c4cccc(Cl)c4C)CSC3=C2C#N)c1 (configuration not stated) | 1.2 | -6.0% | -4.3 | 10µM*
CC(C)(C)/C(O)=C/c1nc2ccccc2[nH]c1=O | 5.9 | 9.2% | 10.9 | -2.8%
O=C(C[n+]1cc(-c2ccc(F)cc2)n2c1CCC2)c1cccs1 | 18.3* | 0.0% | 88.7* | 4.0%
CC(=O)Nc1nc(C)c(-c2nc3ccc([N+](=O)[O-])cc3[nH]2)s1 | 16.8* | 1.0% | 36.6 | -3.9%
O=C(NC1CCCCCC1)C1c2ccccc2C(=O)N1Cc1cccs1 (configuration not stated) | -1.1 | 7.5% | -10.6 | -15.7%
SMILES | CHX counter | FMDV inh | Shiga inhibitor | Sm TGR block
O=C1CC(N2CC=C(c3ccc(F)cc3)CC2)C(=O)N1c1ccc(F)cc1 (configuration not stated) | -1.8 | -1.4% | 6.3 | 14.1µM*
Cc1ccc(CN2CCC(CNC(=O)c3cnn(-c4ccccc4)c3C3CCN(C(=O)OC(C)(C)C)CC3)CC2)cc1 | . | -21.0% | . | -6.2%
COC(=O)COc1ccc2cc(-c3ccccc3)c(=O)oc2c1 | -3.0 | 6.0% | -2.8 | -19.9%
C/C(CC(=O)Nc1cccnc1)=N/NC(=O)COc1ccc(Cl)cc1Br | 1.3 | -9.1% | 4.1 | -32.6%
COc1cc(C(=O)Nc2ccc3nn(-c4ccc(F)cc4)nc3c2)cc(OC)c1OC | . | ? | . | 2.8%
CCOC(=O)c1sc(N2C(=O)c3oc4cc(C)c(C)cc4c(=O)c3C2c2ccc(C)cc2)nc1C (configuration not stated) | . | -5.9% | . | 20.4%
c1ccc(CN2CCC(=NNc3nc4ccccc4[nH]3)CC2)cc1 | 33.4* | 30.3% | 31.4 | -2.1%
c1cncc(-c2nc(-c3ccc4c(c3)OCCO4)cs2)c1 | 63.0* | 4.2% | 128.3* | 5.7%

High-throughput results as filed in PubChem.
